Results taken from PubChem BioAssay AID1159580 (chemical genetic matrix, 2015).
Out of some 5,500 compounds screened, about 2,000 (36%) were called active. Another 18% or so got no clear call; they are omitted. No stated cut-off is given here; in the data, active means normalized growth mostly below about 0.91 (no sharp cut-off); inconclusive means no clear call, values can overlap the other calls; inactive means mostly above about 0.92. The list shows a part of the results.

Test: chemical genetic growth profiling, strain panel (AID 1159580);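 further: tested at 20 µM; growth read once vehicle control cultures reached saturation at 30 °C; 1 = growth at the plate median or of vehicle wells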
Conditions: growth OD

Measured: normalized growth

ClC1C(Cl)C(Cl)C(Cl)C(Cl)C1Cl (stereo unspecified)
active: S. cerevisiae deletion strains, locus YKL068W, stronger effect = lower value 0.902 | S. cerevisiae deletion strains, locus YKL085W, strain MDH1 (second series), stronger effect = lower value 0.909 | S. cerevisiae deletion strains, locus YKL085W, strain MDH1, stronger effect = lower value 0.909 | S. cerevisiae deletion strains, locus YKL160W, strain elf1, stronger effect = lower value 0.873 | S. cerevisiae deletion strains, locus YKR001C, strain vps1, stronger effect = lower value 0.879 | S. cerevisiae deletion strains, locus YLR027C, strain aat2, stronger effect = lower value 0.916 | S. cerevisiae deletion strains, locus YLR039C, strain RIC1, stronger effect = lower value 0.506 | S. cerevisiae deletion strains, locus YLR221C, strain rsa3, stronger effect = lower value 0.872 | S. cerevisiae deletion strains, locus YLR262C, strain YPT6 (second series), stronger effect = lower value 0.659 | S. cerevisiae deletion strains, locus YLR262C, strain YPT6, stronger effect = lower value 0.57 | S. cerevisiae deletion strains, locus YLR320W, strain mms22, stronger effect = lower value 0.622 | S. cerevisiae deletion strains, locus YLR342W, strain FKS1, stronger effect = lower value 0.89 | S. cerevisiae deletion strains, locus YML124C, strain tub3, stronger effect = lower value 0.929 | S. cerevisiae deletion strains, locus YMR058W, strain fet3, stronger effect = lower value 0.846 | S. cerevisiae deletion strains, locus YMR205C, strain PFK2, stronger effect = lower value 0.665 | S. cerevisiae deletion strains, locus YNL071W, strain lat1, stronger effect = lower value 0.638 | S. cerevisiae deletion strains, locus YOL147C, strain pex11, stronger effect = lower value 0.929 | S. cerevisiae deletion strains, locus YOR270C, strain vph1, stronger effect = lower value 0.67 | S. cerevisiae deletion strains, locus YPL051W, strain arl3, stronger effect = lower value 0.872 | S. cerevisiae deletion strains, locus YPL078C, strain atp4, stronger effect = lower value 0.865 | S. cerevisiae deletion strains, locus YPL256C, strain CLN2, stronger effect = lower value 0.821 | S. cerevisiae deletion strains, locus YPR119W, strain clb2, stronger effect = lower value 0.923 | S. cerevisiae deletion strains, locus YPR141C, strain kar3, stronger effect = lower value 0.89 | S. cerevisiae deletion strains, locus YPR167C, strain met16, stronger effect = lower value 0.91
inactive: S. cerevisiae deletion strains, locus YJR075W, strain HOC1, stronger effect = lower value 0.926 | S. cerevisiae deletion strains, locus YKL009W, strain mrt4, stronger effect = lower value 0.964 | S. cerevisiae deletion strains, locus YKL190W, strain CNB1, stronger effect = lower value 0.954 | S. cerevisiae deletion strains, locus YKR026C, strain gcn3, stronger effect = lower value 0.964 | S. cerevisiae deletion strains, locus YKR091W, strain srl3, stronger effect = lower value 0.963 | S. cerevisiae deletion strains, locus YLL001W, strain dnm1, stronger effect = lower value 0.938 | S. cerevisiae deletion strains, locus YLL026W, stronger effect = lower value 0.956 | S. cerevisiae deletion strains, locus YLL041C, strain sdh2, stronger effect = lower value 0.979 | S. cerevisiae deletion strains, locus YLR058C, strain SHM2, stronger effect = lower value 0.942 | S. cerevisiae deletion strains, locus YLR102C, strain apc9, stronger effect = lower value 0.935 | S. cerevisiae deletion strains, locus YLR113W, strain HOG1, stronger effect = lower value 0.862 | S. cerevisiae deletion strains, locus YLR258W, strain gsy2, stronger effect = lower value 0.969 | S. cerevisiae deletion strains, locus YLR268W, strain sec22, stronger effect = lower value 0.949 | S. cerevisiae deletion strains, locus YLR330W, strain CHS5, stronger effect = lower value 0.948 | S. cerevisiae deletion strains, locus YLR342W, strain FKS1 (second series), stronger effect = lower value 0.947 | S. cerevisiae deletion strains, locus YLR357W, strain rsc2, stronger effect = lower value 0.996 | S. cerevisiae deletion strains, locus YLR370C, strain arc18, stronger effect = lower value 0.975 | S. cerevisiae deletion strains, locus YLR371W, strain rom2, stronger effect = lower value 0.944 | S. cerevisiae deletion strains, locus YLR384C, strain iki3, stronger effect = lower value 0.991 | S. cerevisiae deletion strains, locus YLR418C, strain cdc73, stronger effect = lower value 0.843 | S. cerevisiae deletion strains, locus YML016C, strain PPZ1, stronger effect = lower value 0.945 | S. cerevisiae deletion strains, locus YML032C, strain rad52, stronger effect = lower value 0.927 | S. cerevisiae deletion strains, locus YML120C, strain ndi1, stronger effect = lower value 0.978 | S. cerevisiae deletion strains, locus YMR078C, strain ctf18, stronger effect = lower value 0.918 | S. cerevisiae deletion strains, locus YMR125W, strain sto1, stronger effect = lower value 1.03 | S. cerevisiae deletion strains, locus YMR129W, stronger effect = lower value 0.988 | S. cerevisiae deletion strains, locus YMR223W, strain ubp8, stronger effect = lower value 0.956 | S. cerevisiae deletion strains, locus YMR231W, strain pep5, stronger effect = lower value 1.01 | S. cerevisiae deletion strains, locus YMR263W, strain SAP30, stronger effect = lower value 0.955 | S. cerevisiae deletion strains, locus YMR307W, strain GAS1, stronger effect = lower value 1.07 | S. cerevisiae deletion strains, locus YNL067W, strain RPL9B, stronger effect = lower value 0.968 | S. cerevisiae deletion strains, locus YNL128W, strain TEP1, stronger effect = lower value 0.958 | S. cerevisiae deletion strains, locus YNL153C, strain GIM3, stronger effect = lower value 0.969 | S. cerevisiae deletion strains, locus YNL183C, strain NPR1, stronger effect = lower value 0.905 | S. cerevisiae deletion strains, locus YNL209W, strain ssb2, stronger effect = lower value 0.992 | S. cerevisiae deletion strains, locus YNL233W, strain BNI4, stronger effect = lower value 0.975 | S. cerevisiae deletion strains, locus YNL248C, strain rpa49, stronger effect = lower value 0.995 | S. cerevisiae deletion strains, locus YNL250W, strain rad50, stronger effect = lower value 0.909 | S. cerevisiae deletion strains, locus YNL271C, strain bni1, stronger effect = lower value 0.948 | S. cerevisiae deletion strains, locus YNL298W, strain CLA4, stronger effect = lower value 0.946 | S. cerevisiae deletion strains, locus YNL322C, strain KRE1 (second series), stronger effect = lower value 0.969 | S. cerevisiae deletion strains, locus YNL322C, strain KRE1, stronger effect = lower value 0.941 | S. cerevisiae deletion strains, locus YNR049C, strain mso1, stronger effect = lower value 0.975 | S. cerevisiae deletion strains, locus YNR052C, strain pop2, stronger effect = lower value 0.963 | S. cerevisiae deletion strains, locus YOL006C, strain TOP1, stronger effect = lower value 0.843 | S. cerevisiae deletion strains, locus YOL012C, strain htz1 0.8 | S. cerevisiae deletion strains, locus YOR001W, strain rrp6, stronger effect = lower value 0.963 | S. cerevisiae deletion strains, locus YOR061W, strain CKA2, stronger effect = lower value 0.948 | S. cerevisiae deletion strains, locus YOR069W, strain VPS5, stronger effect = lower value 0.963 | S. cerevisiae deletion strains, locus YOR070C, strain gyp1, stronger effect = lower value 0.965 | S. cerevisiae deletion strains, locus YOR080W, strain dia2, stronger effect = lower value 1.02 | S. cerevisiae deletion strains, locus YOR083W, strain WHI5, stronger effect = lower value 0.914 | S. cerevisiae deletion strains, locus YOR106W, strain vam3, stronger effect = lower value 0.942 | S. cerevisiae deletion strains, locus YOR136W, strain idh2, stronger effect = lower value 0.962 | S. cerevisiae deletion strains, locus YOR144C, strain elg1, stronger effect = lower value 0.94 | S. cerevisiae deletion strains, locus YOR184W, strain ser1, stronger effect = lower value 0.977 | S. cerevisiae deletion strains, locus YOR231W, strain MKK1, stronger effect = lower value 0.971 | S. cerevisiae deletion strains, locus YOR265W, strain rbl2, stronger effect = lower value 0.981 | S. cerevisiae deletion strains, locus YOR290C, strain snf2, stronger effect = lower value 0.921 | S. cerevisiae deletion strains, locus YOR316C, strain cot1, stronger effect = lower value 0.924 | S. cerevisiae deletion strains, locus YPL055C, strain LGE1, stronger effect = lower value 0.965 | S. cerevisiae deletion strains, locus YPL106C, strain sse1, stronger effect = lower value 1.01 | S. cerevisiae deletion strains, locus YPL240C, strain hsp82, stronger effect = lower value 0.978 | S. cerevisiae deletion strains, locus YPL241C, strain CIN2, stronger effect = lower value 0.961 | S. cerevisiae deletion strains, locus YPR163C, strain tif3, stronger effect = lower value 0.938 | S. cerevisiae deletion strains, strain wtn01, stronger effect = lower value 0.932 | S. cerevisiae strains, strain wild type, stronger effect = lower value 0.952
